Assay outcomes from PubChem.
ALOX12 inh: ALOX12 (human) lipoxygenase inhibition. purified 12hLO, xylenol orange hydroperoxide absorbance. Potency, µM (top dose mostly 108 µM), for the others: at the highest dose activity change, negative = inhibition, most hits filed as inhibitors. 580,000 compounds, 1.1% hits. AID 1671190; note: % is set by controls: 0 for no effect and ±100 for the full control effect
Target sequence (P18054 whole entry, looked up): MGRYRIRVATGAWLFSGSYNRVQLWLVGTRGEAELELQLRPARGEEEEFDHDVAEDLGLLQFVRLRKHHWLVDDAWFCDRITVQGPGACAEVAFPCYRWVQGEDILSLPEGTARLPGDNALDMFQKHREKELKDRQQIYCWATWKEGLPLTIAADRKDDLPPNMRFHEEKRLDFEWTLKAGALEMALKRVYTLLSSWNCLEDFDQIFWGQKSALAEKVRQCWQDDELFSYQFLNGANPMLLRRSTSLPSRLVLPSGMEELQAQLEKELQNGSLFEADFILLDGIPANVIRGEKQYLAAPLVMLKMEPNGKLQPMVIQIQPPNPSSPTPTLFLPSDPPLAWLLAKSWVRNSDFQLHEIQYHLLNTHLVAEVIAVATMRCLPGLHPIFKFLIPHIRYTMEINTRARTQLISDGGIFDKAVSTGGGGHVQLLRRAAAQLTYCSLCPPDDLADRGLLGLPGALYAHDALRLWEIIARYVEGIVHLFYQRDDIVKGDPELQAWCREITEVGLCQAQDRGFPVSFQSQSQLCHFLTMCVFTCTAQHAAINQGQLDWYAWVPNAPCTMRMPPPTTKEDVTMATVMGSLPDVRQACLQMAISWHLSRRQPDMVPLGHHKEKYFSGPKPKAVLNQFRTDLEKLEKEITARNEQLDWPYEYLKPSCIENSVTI
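Purified human 12hLO (150 nM final) in 25 mM Hepes, 0.01% Triton X-100, pH 7.0 was preincubated 15 min at room temperature with compound. Then 40 uM arachidonic acid was added, 30 min. Hydroperoxide was read by Fe-XO absorbance ratio 573/405 nm.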
ATXN2 expr inh: inhibitors of ATXN2 expression | 360,000 compounds, 0.72% hits | HEK-293 ATXN2-luciferase reporter, luminescence, 24 h | Potency, µM (series often up to 57 µM), for the others: top-dose activity change, negative = inhibition, actives largely listed as inhibitors; note: % is set by controls: 0 for no effect and ±100 for the full control effect; nearly all actives have a fitted effect of over 55% in size
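qHTS (up to 57 uM final) was run with 24 h compound exposure of reporter cells at 37 °C. Each well was multiplexed: SteadyGlo luminescence measured ATXN2-luciferase expression after a fluorogenic Gly-Phe-AFC viability readout (25 uM final).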
S2 tox: viability counter-screen for ATXN expression inhibitors. S2 cells (HEK-293 line with an ATXN2-luciferase reporter) viability, CellTiter-Fluor protease fluorescence, 24 h. Potency, µM (top dose mostly 56.7 µM), usual class: cytotoxic. 400,000 compounds, 0.49% hits. AID 651635; note: nearly all actives have a fitted effect of over 40% in size
TGFb SMAD3 inh: blocks TGF-b signaling; HepG2 CAGA-GFP TGF-b/SMAD3 reporter, GFP fluorescence, 18 h; TGF-beta stimulated, 500 pg/mL final; 410,000 compounds, 1.2% hits; Potency, µM (doses to about 46.1 µM), inactives show at the highest dose activity, negative = inhibition, most hits filed as inhibitors; note: % is set by controls: 0 for no effect and ±100 for the full control effect; nearly all actives have a fitted effect of over 65% in size
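HEPG2 CAGA-GFP cells (1000/well, DMEM with 1% FBS) were pre-incubated 2 h at 37 degrees C, given compound by pin tool, then stimulated with TGF-beta at 500 pg/mL final for 18 h before per-cell GFP fluorescence imaging.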
HepG2 tox: kills HepG2 cells in TGF-b inhibitor counter-screen; Potency, µM (series often up to 46.1 µM), without a hit: at the top dose activity change, negative = cytotoxicity, hits mostly cytotoxic; HepG2 CAGA-GFP viability, ATP luminescence, 18 h; 410,000 compounds, 0.76% hits
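HepG2 CAGA-GFP cells (1000/well, DMEM with 1% FBS) received compound, then TGF-beta at 500 pg/mL final, and were incubated 18 hours at 37 degrees C. Viability was read by CellTiter-Glo luminescence. Media-only wells were set as complete cell-killing and DMSO as no toxicity.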
Active calls of the source: *; [ ] = dose if it differs, or a comment. The list is not random: actives were taken first. Their share in the collection is about 2.7%. Calls come from the whole dose curve; as a rule, active = well fitted curve in the direction sought with a large enough effect; inconclusive = small, poorly fitted or top-dose-only effect, or another doubt; inactive = no such curve, though single readings can be large; an effect the other way counts as inactive or inconclusive. Potency is the fitted concentration of half-maximal effect.

Screening CC(=O)NCc1ccc(-c2csc(-c3ccc(C(C)C)cc3)n2)o1 returned ALOX12 inh 25%.
COc1ccc(-c2csc(Nc3cc(C)ccn3)n2)cc1C was read as ALOX12 inh inconclusive, S2 tox inactive, TGFb SMAD3 inh -28% and HepG2 tox -18%.
Screening Cn1c(-c2sccc2OCc2ccc(Cl)cc2Cl)n[nH]c1=S returned ALOX12 inh 28µM*, ATXN2 expr inh -2%, S2 tox inactive, TGFb SMAD3 inh -21% and HepG2 tox -28%.
O=C(O)c1ccc(NC(=O)c2cc(-c3ccco3)nc3ccccc23)cc1 was read as ALOX12 inh 7.9µM*.
Screening COc1ccc(/C=N/Nc2cc(C)nc3c(C)cccc23)cc1 returned ALOX12 inh inconclusive, ATXN2 expr inh inconclusive, S2 tox inconclusive, TGFb SMAD3 inh inconclusive and HepG2 tox 13µM*.
For OC(c1cc(F)cc(Cl)c1)c1ncc(-c2cccc(C(F)(F)F)c2)[nH]1 (configuration not stated) the results were ALOX12 inh -10%, ATXN2 expr inh inconclusive, S2 tox inactive, TGFb SMAD3 inh 11µM* and HepG2 tox -67%.
COc1cccc(CC2(CO)CCCN(Cc3[nH]c4ccc(C)cc4c3C)C2)c1 (configuration not stated) was read as ALOX12 inh inconclusive, ATXN2 expr inh 25µM*, S2 tox inconclusive, TGFb SMAD3 inh inconclusive and HepG2 tox -90%.
Screening NC(Cc1ccccc1)c1csc(NC(=O)Nc2ccccc2Oc2ccccc2)n1 (configuration not stated) returned ALOX12 inh inconclusive, ATXN2 expr inh inconclusive, S2 tox inconclusive, TGFb SMAD3 inh inconclusive and HepG2 tox -104%.
COc1ccc(C(=O)Nc2ccc3nc4c(c(Nc5ccc(OC)c(OC)c5)c3c2)CCCC4)c(OC)c1 was read as ALOX12 inh 3%, ATXN2 expr inh inconclusive, S2 tox 28µM*, TGFb SMAD3 inh inconclusive and HepG2 tox -88%.
For COc1cccc(/C=C/C(=O)c2ccc(NC3=NCCCS3)cc2)c1 the results were ALOX12 inh -6%, ATXN2 expr inh inconclusive, TGFb SMAD3 inh inconclusive and HepG2 tox -45%.
`CC(C)c1ccc(NC(=O)c2ccc(F)c(S(=O)(=O)N3CCc4ccccc4C3)c2)cc1` gave ALOX12 inh inconclusive, TGFb SMAD3 inh -38% and HepG2 tox -16%.
Screening COc1cc(NC(=O)c2nc3nc(C)cc(C(F)F)n3n2)cc(OC)c1OC returned ALOX12 inh -5%.
`C#CCn1c(=NC(=O)c2ccc(S(=O)(=O)N3CCc4ccccc4C3)cc2)sc2cc(S(N)(=O)=O)ccc21` gave ATXN2 expr inh inconclusive, S2 tox 18µM*, TGFb SMAD3 inh -8% and HepG2 tox 2.8µM*.
For CCOC(=O)c1c(-c2ccccc2)c2cc(OC)ccc2n1CCCN(C)C the results were ALOX12 inh 8%, S2 tox inactive, TGFb SMAD3 inh inconclusive and HepG2 tox 18µM*.
`O=C(NCCc1ccc(Cl)cc1)c1ccc(CS(=O)Cc2cccc(Cl)c2)o1` (configuration not stated) gave ALOX12 inh inconclusive, TGFb SMAD3 inh 8.9µM* and HepG2 tox -19%.
`CC(=O)Nc1ccc(C2Nc3ccccc3C(=O)N2c2ccc(F)cc2)cc1` (configuration not stated) gave ALOX12 inh -3%.
CC(C)C[C@H](N)c1cn([C@@H](CCCCN)C(=O)N2CCNCC2)nn1 was read as ALOX12 inh 0%, ATXN2 expr inh 1.6µM*, S2 tox inconclusive, TGFb SMAD3 inh inconclusive and HepG2 tox -49%.
S=C(NCCCc1cnc[nH]1)NCCCN(Cc1ccc(Cl)cc1)c1ccc(Br)cn1 was read as ALOX12 inh inconclusive, ATXN2 expr inh inconclusive, S2 tox 28µM*, TGFb SMAD3 inh inconclusive and HepG2 tox -98%.
Screening CC(=O)c1cccc(NC(=O)c2cc(-c3ccco3)nc3ccccc23)c1 returned ALOX12 inh 28µM*, ATXN2 expr inh -16%, S2 tox inactive, TGFb SMAD3 inh -11% and HepG2 tox -9%.
`O=C(CN1C(=O)c2ccccc2S1(=O)=O)Nc1ncccn1` gave ALOX12 inh -30%, ATXN2 expr inh -8%, S2 tox inactive, TGFb SMAD3 inh -5% and HepG2 tox -15%.
`CC1=CC(C)(C)Nc2ccc(OC(=O)CCN3C(=O)c4ccccc4C3=O)cc21` gave ALOX12 inh -1%, ATXN2 expr inh 25µM*, TGFb SMAD3 inh inconclusive and HepG2 tox -72%.
`O=C(CSc1nc2ccccc2o1)Nc1ccc2ccccc2c1` gave ALOX12 inh -3%.
`CCC(C)SSc1ncc[nH]1` (configuration not stated) gave ALOX12 inh 19µM* and ATXN2 expr inh inconclusive.
For O=C(CCS(=O)(=O)c1ccccc1)N(Cc1cccnc1)c1nc2c(Cl)cccc2s1 the results were ALOX12 inh 2%, TGFb SMAD3 inh 4µM* and HepG2 tox 0%.
For NNc1ccc(Cc2ccc(NN)cc2)cc1 the results were ALOX12 inh 20µM*.
For CC(=O)C1=C(c2cccc([N+](=O)[O-])c2)N(C(C)=O)n2c(C)nnc2S1 the results were ALOX12 inh 1%, ATXN2 expr inh inconclusive, S2 tox inconclusive, TGFb SMAD3 inh 11µM* and HepG2 tox 11µM*.
`COCC(=O)NC[C@@H]1C=C(C)[C@H](CC(=O)NCc2ccc(F)cc2)C[C@H]1C(C)C` gave ALOX12 inh -13%[176 µM].
Screening O=C(NC[C@H]1O[C@@H](CO)[C@@H](O)[C@H]1N1CCN(c2ccccn2)CC1)Nc1ccc(F)cc1F returned ALOX12 inh 10µM*.
Screening CCOc1cc(S(=O)(=O)N2CCN(CCO)CC2)ccc1Cl returned ALOX12 inh 0%.
`CCCn1c(=O)c2sccc2n2c(CCCC(=O)Nc3ccc(Oc4ccccc4)cc3)nnc12` gave ALOX12 inh inconclusive, TGFb SMAD3 inh 18µM* and HepG2 tox -40%.
